HCV inhibitor: inhibitors of hepatitis C virus infection; Huh7.5.1 HCVcc-Cre infection, luciferase reporter, 44 h; Potency, µM (highest dose often 41.8 µM), for the others: top-dose activity change, negative = inhibition, usual class: inhibitors; actives 3.4% (n = 340,000); AID 651820; active means well fitted inhibition curve with a large enough effect; inconclusive means small, poorly fitted or top-dose-only effect, or another doubt; inactive means no such curve, though single readings can be large or run the other way; further: potency means the concentration at half of the fitted maximal effect
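After 44 h co-culture of compound, cells and HCVcc-Cre (~0.5 moi), substrate is added for 15 min at room temperature and luciferase measured over 15 sec. Cells were seeded at 1,000/well and pre-cultured 4 h.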
HCMV antiviral: human cytomegalovirus inhibition | activity change, negative = inhibition, % at 57.5 µM | HFF cells, HCMV-luciferase reporter, 72 h; hits give low values | actives 4.5% (n = 410,000); in the data active means activity change below about -60%; inconclusive means no clear call, values can overlap the other calls; inactive means above about -39%
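Screen run at 2 compound doses on HFFs infected with reporter HCMV, MOI 1 PFU/cell. Luciferase activity from cell lysates at 72 h post infection gave inhibition relative to buffer-only and Salinomycin wells.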
VACV mCherry inh: vaccinia inhibition (mCherry reporter); Vaccinia virus mCherry reporter infection, fluorescence; Potency, µM (titrated, usually from 36.5 µM), inactives show at the top dose activity change, negative = inhibition, actives largely listed as inhibitors; actives 0.63% (n = 310,000); calls by dose curve; tested in A549 cells; further: potency means the concentration at half of the fitted maximal effect; nearly all actives have a fitted effect of over 35% in size
Vaccinia Venus: inhibitors of vaccinia virus (Venus reporter); Vaccinia virus Venus reporter expression, fluorescence; Potency, µM (titrated, usually from 36.5 µM), without a hit: top-dose activity change, negative = inhibition, hits mostly inhibitors; actives 0.46% (n = 330,000); AID 720580; calls by dose curve; tested in A549 cells; further: potency means the concentration at half of the fitted maximal effect; nearly all actives have a fitted effect of over 30% in size
FMDV antiviral: antivirals against foot and mouth disease virus; actives 1.2% (n = 410,000); FMDV antiviral cell-based qHTS; Potency, µM (highest dose often 57.9 µM), inactives show at the top dose activity change, negative = inhibition, actives largely listed as inhibitors; calls by dose curve; tested in HEK293T cells; further: read-out not given here; potency means the concentration at half of the fitted maximal effect; nearly all actives have a fitted effect of over 45% in size
* marks the source's active call; other numbers are inactive results; i = inactive; ? = inconclusive; . = no result given; ! = repeats disagree; [ ] = remark or other dose. Rows were chosen to be rich in hits. Some 7.3% of all compounds tested hit in one or more screens of this group. On the % scale 0 is the no-effect control and ±100 the full control effect.

SMILES	HCV inhibitor	HCMV antiviral	VACV mCherry inh	Vaccinia Venus	FMDV antiviral
CCOCCCn1c(=N)c(C(=O)NCC2CCCO2)cc2c(=O)n3cccc(C)c3nc21 (stereo unspecified)	.	-67*	11%	10%	-22%
O=C(NCCNc1ccc([N+](=O)[O-])cc1)c1ccco1	7%	-8	-9%	2%	2%
COc1ccc(C2=NN(C(=O)c3cccs3)C(c3ccccc3O)C2)cc1 (stereo unspecified)	?	-95*	?	?	-11%
c1ccc2c(N3CCCCC3)nc(N3CCCC3)nc2c1	3.2µM*	-29	.	.	?
CC(C)N1C(=O)/C(=C/c2nc3ccccc3c(=O)n2-c2ccccc2)c2ccccc21	?	-105*	-2%	-13%	28µM*
COc1ccc2oc3cc(C)[n+]([O-])c(-c4ccc(Cl)cc4)c3c2c1	?	-91*	i	-12%	35µM*
BrC(=C\c1ccccc1)/C=N/Nc1ccc2nncn2n1	?	?	-20%	6%	-2%
C#CCOCCOCCOCCNc1nc(N2CCN(C(=O)CCCCCCCCCCNC(=O)[C@@H]([C@H](C)O)n3cc(C)nn3)CC2)nc(N2CCN(C(=O)CCCCCCCCCCNC(=O)[C@@H]([C@H](C)O)n3cc(C)nn3)CC2)n1	-24%	-74*	-7%	?	-9%
C=C[C@]1(C)C=C2C(=O)[C@@]3(O)OC(=O)[C@@]4(CCCC(C)(C)[C@H]34)[C@@]2(O)CC1	.	-101*	8.9µM*	10µM*	2.8µM*
COCCN1C(=O)CS/C1=C(/C#N)C(=O)NCc1ccco1	7%	-84*	15%	59%	4%
O=C(Cc1ccc(Cl)cc1)Nc1ccc(N2CCCC2)cc1	0%	-17	.	-9%	-5%
COc1ccccc1C(=O)Nc1ccc(C(=O)OCc2cc(=O)n3nc(C)sc3n2)cc1	.	70	?	?	16µM*
CN(c1ccccc1)S(=O)(=O)c1cccc(NC(=O)C2=NN(c3ccccc3)C(=O)CC2)c1	16µM*	-17	.	.	?
Cc1ccc(NC(=O)c2cccc(S(=O)(=O)Nc3c(C)n(C)n(-c4ccccc4)c3=O)c2)cc1C	-22%	11	.	.	7%
CC1CCc2c(c3ccccc3n2C(=O)CCl)C1 (stereo unspecified)	?	-13	-28%	-26%	20µM*
Cc1ccc(S(=O)(=O)N(C)C)cc1NC(=O)CN1C(=O)NC2(CCCCCC2)C1=O	24%	2	-6%	-5%	-12%
COc1ccc(N2CCC(CNC(=S)Nc3ccc(C)cc3C)C2)cc1 (stereo unspecified)	?	-18	.	.	-17%
COc1ccc2c(c1)OC(C)CN(CCNC(=O)c1cc3cc(F)ccc3[nH]1)C2 (stereo unspecified)	.	.	-13%	-10%	17%
CC(C)(C)C(=O)Nc1cccc(-c2nc3ccccc3[nH]2)c1	?	-15	.	-20%	-12%
Oc1ccc(Br)cc1/C=N/Nc1ncc(-c2ccccc2)cn1	0%	-33	i	7%	-14%
CN(C)CCNc1ncnc2oc(-c3ccccc3)c(-c3ccccc3)c12	3.2µM*	?	.	.	?
COc1ccc(C(=O)NC(c2ccc(Cl)cc2)c2cc(Cl)c3cccnc3c2O)cc1 (stereo unspecified)	.	0	10µM*	?	-10%
O=C1CC(Sc2nnnn2C2CCCCC2)C(=O)N1c1ccccc1 (stereo unspecified)	?	-69*	-14%	-16%	.
O=C(CC(Nc1ccc(F)cc1)C(=O)O)c1ccccc1 (stereo unspecified)	1%	-102*	-15%	-2%	29%
Cc1ccc(-c2noc(CCC(=O)NC3CCCC3)n2)cc1	-14%	2	0%	-11%	-9%
SMILES	HCV inhibitor	HCMV antiviral	VACV mCherry inh	Vaccinia Venus	FMDV antiviral
Cc1cccc(-c2nc3scc(CCNC(=O)c4ccccc4Cl)n3n2)c1	.	17	-3%	-2%	-3%
C=CCNCCCCOc1ccc(OCc2ccccc2)cc1	?	-69*	.	.	29%
C#CCOCCOCCOCCNc1nc(N2CCN(C(=O)CCCCCCCCCCNC(=O)[C@H](CCCCN)n3cc(CCCC(=O)O)nn3)CC2)nc(N2CCN(C(=O)CCCCCCCCCCNC(=O)[C@H](CCCN=C(N)N)n3cc(C[C@@H](C)CC)nn3)CC2)n1	?	.	?	11µM*	?
COc1ccc(Cl)cc1NC(=O)CCn1nc(C)cc1C	.	-10	-7%	-7%	-22%
CCN(C(=O)Cn1nnc2sc3c(c2c1=O)CCC(C(C)(C)C)C3)c1cccc(C)c1 (stereo unspecified)	.	-2	1%	-4%	?
C/C(=N\NC(=O)C1CCCN(S(=O)(=O)c2ccccc2)C1)c1ccncc1 (stereo unspecified)	-18%	-31	-10%[1.46 µM]	-20%	?
Cc1cccc(C)c1OC(=O)Cc1ccccc1[N+](=O)[O-]	-14%	-64*	i	-6%	-18%
CC(C)c1c(C(=O)NCc2ccncc2)cnn1-c1nccc(-c2cccs2)n1	.	.	-8%	-6%	3%

High-throughput results from PubChem BioAssay.
